Measured values reported in PubChem BioAssay (Tox21).
Inconclusive results are not listed. Calls of active or inactive are those of the source. The call rests on the fitted dose curve.

Columns and labels:
[1] = target: Acetylcholinesterase (Homo sapiens) (UniProt P22303); test: Acetylcholinesterase (AChE) small molecule antagonists: colormetric cell-based qHTS assay (AID 1347395); further: nearly all actives have a fitted effect of over 30% in size; further: potency means the concentration at half of the fitted maximal effect
In short: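 In this cell-based qHTS, attached SH-SY5Y cells were treated with test chemicals for 30 min, after which acetylthiocholine hydrolysis was followed by DTNB colour development over 90 min at 37 C.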

[2] = target: Acetylcholinesterase (Homo sapiens) (UniProt P22303); test: Acetylcholinesterase (AChE) small molecule antagonists: enzyme-based qHTS assay (AID 1347397); details: Potency: AChE enzyme activity inhibition; outcome: AChE enzyme activity inhibition; further: nearly all actives have a fitted effect of over 55% in size; further: potency means the concentration at half of the fitted maximal effect
In short: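 Absorbance-based detection of thiocholine with DTNB served as the read-out. Recombinant human AChE was exposed to compound for 30 min at RT before a 10 min RT incubation with acetylthiocholine.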

[3] = target: Acetylcholinesterase (Homo sapiens) (UniProt P22303); test: Acetylcholinesterase (AChE) small molecule antagonists: fluorescence cell-based qHTS assay (AID 1347398); details: Potency: AChE activity; outcome: AChE activity; further: nearly all actives have a fitted effect of over 50% in size; further: potency means the concentration at half of the fitted maximal effect
In short: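 Fluorimetric cell-based assay: intact SH-SY5Y cells, 30 min compound preincubation at 37 C, acetylthiocholine substrate with thiol probe Thiolite Green, 40 min RT development, fluorescence 490/520 nm.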

[4] = target: Acetylcholinesterase (Homo sapiens) (UniProt P22303); test: Acetylcholinesterase (AChE) small molecule antagonists: enzyme-based qHTS assay with human liver microsomes (AID 1347399); details: Potency: qHTS inhibition; outcome: qHTS inhibition; further: nearly all actives have a fitted effect of over 60% in size
In short: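 Recombinant human AChE (50 mU/mL in the enzyme mix) and human liver microsomes (0.25 mg/mL final) were preincubated with compound and NADPH (0.25 mg/mL final) for 30 min at 37 C. Acetylthiocholine/DTNB was then added; thiocholine was read colorimetrically after 10 min at room temperature.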
On the % scale 0 is the no-effect control and ±100 the full control effect.

Acetylcholinesterase (Homo sapiens), sequence (P22303 whole entry, looked up): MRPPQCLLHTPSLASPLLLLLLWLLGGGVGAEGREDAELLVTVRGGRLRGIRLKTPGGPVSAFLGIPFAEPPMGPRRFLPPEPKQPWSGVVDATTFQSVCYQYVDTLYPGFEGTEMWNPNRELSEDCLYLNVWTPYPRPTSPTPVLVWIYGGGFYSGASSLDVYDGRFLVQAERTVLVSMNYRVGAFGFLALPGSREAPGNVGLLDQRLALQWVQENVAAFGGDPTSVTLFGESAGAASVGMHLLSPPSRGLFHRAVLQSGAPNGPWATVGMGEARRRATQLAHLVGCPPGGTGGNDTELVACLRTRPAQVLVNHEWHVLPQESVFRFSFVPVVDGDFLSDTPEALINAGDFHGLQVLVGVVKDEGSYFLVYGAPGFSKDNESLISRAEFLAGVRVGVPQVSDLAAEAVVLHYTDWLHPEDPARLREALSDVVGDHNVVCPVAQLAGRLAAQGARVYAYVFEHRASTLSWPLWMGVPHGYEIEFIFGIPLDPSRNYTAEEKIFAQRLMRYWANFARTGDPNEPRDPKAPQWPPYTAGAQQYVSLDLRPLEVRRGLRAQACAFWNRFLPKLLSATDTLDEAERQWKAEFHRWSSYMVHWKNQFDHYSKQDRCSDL

CC(C)OC(=O)c1ccccc1C(=O)OC(C)C
inactive: Potency [1] | Potency [2] | Potency [3] | Potency [4]

CC(C)c1ccccc1
inactive: Potency [1] | Potency [2] | Potency [3] | Potency [4]

O=C1CCC(=O)N1
inactive: Potency [1] | Potency [2] | Potency [3] | Potency [4]

CCOC(=O)C(C)(C)C
inactive: Potency [1] | Potency [2] | Potency [3] | Potency [4]

CCOCCOCCOC(C)=O
inactive: Potency [1] | Potency [2] | Potency [3] | Potency [4]

CCO[Si](C)(C)OCC
inactive: Potency [1] | Potency [2] | Potency [3] | Potency [4]

CCOC(=O)CC(=O)C(=O)OCC
inactive: Potency [1] | Potency [2] | Potency [3] | Potency [4]

BrCCCCCBr
inactive: Potency [1] | Potency [2] | Potency [3] | Potency [4]

CCCCC(CC)C(=O)OC(C)C (stereo not given)
inactive: Potency [1] | Potency [2] | Potency [3] | Potency [4]

CCCCC1C(=O)N(c2ccccc2)N(c2ccc(O)cc2)C1=O (stereo not given)
inactive: Potency [1] | Potency [2] | Potency [3] | Potency [4]

O=C(O)c1cccnc1C(=O)O
inactive: Potency [1] | Potency [2] | Potency [3] | Potency [4]

CC(C)(C)C(=O)/C=C/c1ccc(Cl)cc1
inactive: Potency [1] | Potency [2] | Potency [3] | Potency [4]

CCOC(=O)c1ccc(N(C)C)cc1
inactive: Potency [1] | Potency [2] | Potency [3] | Potency [4]

Cc1nc2ccccc2n1Cc1ccc(Cl)cc1
inactive: Potency [1] | Potency [2] | Potency [3] | Potency [4]

Cc1cc(=O)c2c(O)c3c(O)cc(=O)c4c3c3c(cc(O)c1c23)C(C)(C)C=4O
inactive: activity, negative = inhibition [1] 0.337% [at 23.6 µM] | activity change, negative = inhibition [2] 2.31% [at 23.6 µM] | activity change, negative = inhibition [3] 7.09% [at 23.8 µM] | activity change, negative = inhibition [4] 0.168% [at 23.6 µM]

Cc1nc(C)nc(N2C[C@@H](C)N(c3ccnc([C@@H](C)O)n3)[C@@H](C)C2)n1
inactive: Potency [1] | Potency [2] | Potency [3] | Potency [4]

C=C(C)C(=O)OCC(C)(C)COC(=O)C(=C)C
inactive: Potency [1] | Potency [2] | Potency [3] | Potency [4]

COC(=O)[C@H]1[C@H]2C[C@@H]3c4[nH]c5cc(OC)ccc5c4CCN3C[C@H]2C[C@@H](OC(=O)COc2ccc(OC)cc2)[C@@H]1OC
inactive: Potency [1] | Potency [2] | Potency [3] | Potency [4]

CCc1cccc(CC)c1NC(=O)C(=O)O
inactive: Potency [1] | Potency [2] | Potency [3] | Potency [4]

COc1cc2nc(N(C)CCCNC(=O)C3CCCO3)nc(N)c2cc1OC (stereo not given)
inactive: Potency [4]
active: Potency [1] 17.4 µM | Potency [2] 24.5 µM | Potency [3] 15.5 µM

CCc1cc(S(=O)(=O)O)c2cc(C(C)C)cccc1-2
inactive: Potency [1] | Potency [2] | Potency [3] | Potency [4]

O=C(O)CNC(=O)CNC(=O)CNC(=O)CSC(=O)c1ccccc1
inactive: Potency [1] | Potency [2] | Potency [3] | Potency [4]

NC(=O)c1ccccc1C(N)=O
inactive: Potency [1] | Potency [2] | Potency [3] | Potency [4]

CC(=O)OCC(=O)[C@@]1(O)CC[C@H]2[C@@H]3CCC4=CC(=O)C=C[C@]4(C)[C@@]3(F)[C@@H](O)C[C@@]21C
inactive: Potency [1] | Potency [2] | Potency [3] | Potency [4]

COC(=O)CCC(=O)O
inactive: Potency [1] | Potency [2] | Potency [3] | Potency [4]

CCCOC(OCCC)OCCC
inactive: Potency [1] | Potency [2] | Potency [3] | Potency [4]

C=C(C)C(=O)OCC(O)COc1ccc(C(C)(C)c2ccc(OCC(O)COC(=O)C(=C)C)cc2)cc1 (stereo not given)
inactive: Potency [1] | Potency [2] | Potency [3] | Potency [4]

Cc1ccc(N/N=c2\c(=O)cc/c(=N\Nc3ccc(S(=O)(=O)O)cc3)c2=O)c(C)c1
inactive: Potency [1] | Potency [2] | Potency [3] | Potency [4]

Cc1ccc(C(C)c2ccc(C)c(C)c2)cc1C
inactive: Potency [1] | Potency [2] | Potency [3] | Potency [4]

CN1[C@@H]2CC[C@H]1CC(NC(=O)n1c(=O)[nH]c3ccccc31)C2 (stereo not given in full)
inactive: Potency [1] | Potency [2] | Potency [3] | Potency [4]

CCCCCCCCCCCCCCCS(=O)(=O)Oc1ccccc1
inactive: Potency [1] | Potency [2] | Potency [3] | Potency [4]

Cc1ccc(C2OC[C@@H]3OC(c4ccc(C)cc4)O[C@H]([C@H](O)CO)[C@@H]3O2)cc1 (stereo not given in full)
inactive: Potency [1] | Potency [2] | Potency [3] | Potency [4]

C=C1CC[C@H]2O[C@]2(C)CC[C@@H]2[C@@H]1CC2(C)C
inactive: Potency [1] | Potency [2] | Potency [3] | Potency [4]

Nc1ccc(S(=O)(=O)O)c(N)c1
inactive: Potency [1] | Potency [2] | Potency [3] | Potency [4]

COCCCOCCCOC
inactive: Potency [1] | Potency [2] | Potency [3] | Potency [4]

CCOC(=O)[C@H](CCc1ccccc1)N[C@H]1CS[C@H](c2cccs2)CN(CC(=O)O)C1=O
inactive: Potency [1] | Potency [2] | Potency [3] | Potency [4]

Cc1ccccc1C#N
inactive: Potency [1] | Potency [2] | Potency [3] | Potency [4]

CCCCc1ccc(N)cc1
inactive: Potency [1] | Potency [2] | Potency [3] | Potency [4]

Cc1ccc(N(CC2=NCCN2)c2cccc(O)c2)cc1
inactive: Potency [1] | Potency [2] | Potency [3] | Potency [4]

CC(=C(CCOC(=O)C(C)C)SSC(CCOC(=O)C(C)C)=C(C)N(C=O)Cc1cnc(C)nc1N)N(C=O)Cc1cnc(C)nc1N
inactive: Potency [1] | Potency [2] | Potency [3] | Potency [4]
